Potency data for ten compounds are collected here from PubChem BioAssay (NCATS).

Assay [1] in a line: Quantitative High-Throughput drug screen in 47 multiple myeloma cell lines against the NCATS MIPE library collection: KHM11_PLB cell viability assay (AID 1918962). Further: nearly all actives have a fitted effect of over 35% in size. The essentials:
(§1)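 CellTiter-Glo luminescence (ATP) after 48 h compound exposure, 37C/5% CO2; 500 cells/well; MIPE 4.0 approved/investigational drugs pinned in; DMSO = 100%, media only = 0% viability.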

Assay [2] is described as follows: Quantitative High-Throughput drug screen in 47 multiple myeloma cell lines against the NCATS MIPE library collection: JIM3_ECACC cell viability assay (AID 1918963; further: nearly all actives have a fitted effect of over 35% in size). The essentials: as §1
The nature of assay [3]: Quantitative High-Throughput drug screen in 47 multiple myeloma cell lines against the NCATS MIPE library collection: H1112_PLB cell viability assay (AID 1918967; further: nearly all actives have a fitted effect of over 30% in size). The essentials: (§2)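 Myeloma cells (500 per well) were exposed to MIPE 4.0 compounds by pin transfer and incubated 48 hours at 37C, 5% CO2. Viability was read as ATP by CellTiter-Glo luminescence, normalised to DMSO (100%) and media-only (0%) wells.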

A short description of assay [4]: Quantitative High-Throughput drug screen in 47 multiple myeloma cell lines against the NCATS MIPE library collection: KMS27_JCRB cell viability assay (AID 1918970). Further: nearly all actives have a fitted effect of over 30% in size. The settings on record: KMS27 myeloma cells, CellTiter-Glo ATP viability, 48 h; viability (% of DMSO): at 45.8 µM (top of the series). In short, it runs like this:
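ATP-based viability (CellTiter-Glo luminescence) is measured in cells treated 48 h with approved and investigational drugs at 37 °C. Controls are DMSO-only wells for full viability and media-only wells for none.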
(ATP-based viability assays read luminescence as a measure of living cells.)

Assay [5] can be described thus: Quantitative High-Throughput drug screen in 47 multiple myeloma cell lines against the NCATS MIPE library collection: KMS12BM_JCRB cell viability assay (AID 1918971). Further: nearly all actives have a fitted effect of over 35% in size. The essentials: (§3)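 Approved and investigational drugs from MIPE 4.0 were added by pin tool to 500 cells per well. After 48 hours at 37C, ATP-based CellTiter-Glo luminescence indicated remaining viability.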

A short description of assay [6]: Quantitative High-Throughput drug screen in 47 multiple myeloma cell lines against the NCATS MIPE library collection: KMS12PE_JCRB cell viability assay (AID 1918972). Further: nearly all actives have a fitted effect of over 30% in size. The essentials: as §2
Assay [7] in a line: Quantitative High-Throughput drug screen in 47 multiple myeloma cell lines against the NCATS MIPE library collection: KMS20_JCRB cell viability assay (AID 1918973). Further: nearly all actives have a fitted effect of over 45% in size. The essentials:
as §2

A short description of assay [8]: Quantitative High-Throughput drug screen in 47 multiple myeloma cell lines against the NCATS MIPE library collection: KMS26_JCRB cell viability assay (AID 1918975). Further: nearly all actives have a fitted effect of over 45% in size. The essentials:
as §3

Assay [9] in a line: Quantitative High-Throughput drug screen in 47 multiple myeloma cell lines against the NCATS MIPE library collection: MMM1_PLB cell viability assay (AID 1918976). Further: nearly all actives have a fitted effect of over 35% in size. The essentials: (§4)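 Myeloma cells (500/well) treated with MIPE 4.0 compounds for 48 h at 37 °C, 5% CO2. Viability read as ATP via CellTiter-Glo luminescence after 5 min at RT; DMSO-only wells = 100%, media-only = 0% viability.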

Assay [10] can be described thus: Quantitative High-Throughput drug screen in 47 multiple myeloma cell lines against the NCATS MIPE library collection: MOLP8_DSMZ cell viability assay (AID 1918977). Further: nearly all actives have a fitted effect of over 45% in size. The essentials: as §4
Assay [11] in a line: Quantitative High-Throughput drug screen in 47 multiple myeloma cell lines against the NCATS MIPE library collection: NCIH929_DSMZ cell viability assay (AID 1918978). Further: nearly all actives have a fitted effect of over 35% in size. The essentials: as §4
The nature of assay [12]: Quantitative High-Throughput drug screen in 47 multiple myeloma cell lines against the NCATS MIPE library collection: KMM1_JCRB cell viability assay (AID 1918960). Further: nearly all actives have a fitted effect of over 30% in size. In short, it runs like this:
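Luminescence from CellTiter-Glo, taken after 5 min at room temperature, reports cellular ATP as viability. Cells (500 per well) had been treated 48 h at 37 °C with MIPE 4.0 compounds, scaled between DMSO and medium-only controls.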

Assay [13] is described as follows: Quantitative High-Throughput drug screen in 47 multiple myeloma cell lines against the NCATS MIPE library collection: INA6_PLB cell viability assay (AID 1918965; further: nearly all actives have a fitted effect of over 55% in size). The essentials: as §2
A short description of assay [14]: Quantitative High-Throughput drug screen in 47 multiple myeloma cell lines against the NCATS MIPE library collection: JJN3_DSMZ cell viability assay (AID 1918966; further: nearly all actives have a fitted effect of over 50% in size). In short, it runs like this:
as §2

Assay [15] is described as follows: Quantitative High-Throughput drug screen in 47 multiple myeloma cell lines against the NCATS MIPE library collection: Karpas25_ECACC cell viability assay (AID 1918968; further: nearly all actives have a fitted effect of over 35% in size). The essentials:
as §2

Assay [16] can be described thus: Quantitative High-Throughput drug screen in 47 multiple myeloma cell lines against the NCATS MIPE library collection: Karpas417_ECACC cell viability assay (AID 1918961). The following applies: Karpas417 myeloma viability, CellTiter-Glo ATP luminescence, 48 h; viability (% of DMSO): at 45.8 µM (top of the series). The essentials: as §2
A short description of assay [17]: Quantitative High-Throughput drug screen in 47 multiple myeloma cell lines against the NCATS MIPE library collection: JIM1_ECACC cell viability assay (AID 1918964). The essentials:
as §2

A short description of assay [18]: Quantitative High-Throughput drug screen in 47 multiple myeloma cell lines against the NCATS MIPE library collection: OCIMY1_PLB cell viability assay (AID 1918979). Further: nearly all actives have a fitted effect of over 35% in size. The essentials: as §4

Results filed as inconclusive are left out. Activity calls are given as the source filed them. The call rests on the fitted dose curve; in most records, active means well fitted curve in the direction sought with a large enough effect; inconclusive means small, poorly fitted or top-dose-only effect, or another doubt; inactive means no such curve, though single readings can be large; an effect the other way counts as inactive or inconclusive.
Potency means the concentration at half of the fitted maximal effect.

Consider `COc1cc([C@@H]2c3cc4c(cc3[C@H](O)[C@H]3COC(=O)[C@@H]23)OCO4)cc(OC)c1OC`, for which the Potency in assay [1] was 105 nM (active); in assay [2], 118 nM (active); in [3], 526 nM (active); in assay [4], 52.6 nM (active); in assay [5], 148 nM (active); in assay [6], 118 nM (active). For the same compound, the Potency was 1320 nM (active) in [7]; 372 nM (active) in [8]; 469 nM (active) in assay [9]; 469 nM (active) in assay [10]; 590 nM (active) in [11].
Regarding `CC[C@]12C=CCN3CC[C@@]4(c5cc([C@@]6(C(=O)OC)C[C@H]7C[C@@H](C(C)(F)F)CN(Cc8c6[nH]c6ccccc86)C7)c(OC)cc5N(C)[C@H]4[C@@](O)(C(=O)OC)[C@H]1OC(C)=O)[C@@H]32`, the Potency was 8.3 nM (active) in [12]; 1 nM (active) in assay [13]; 1480 nM (active) in assay [14]; 37.2 nM (active) in assay [3]; 23.5 nM (active) in [15]; 7.4 nM (active) in assay [6]. The Potency in assay [8] was 1480 nM (active); in assay [9], 4690 nM (active); in assay [10], 9350 nM (active); in assay [11], 469 nM (active).
Take `C#C[C@]1(O)CC[C@@H]2[C@@H]3CCc4cc(O)ccc4[C@H]3CC[C@@]21C`: the Potency is 8330 nM (active) in [16]; 20900 nM (active) in assay [2]; 18700 nM (active) in [3]; 18700 nM (active) in [15]; 16600 nM (active) in assay [4]; 20900 nM (active) in [5]. Also, the Potency is 16600 nM (active) in assay [6]; 14800 nM (active) in assay [7]; 3720 nM (active) in [8]; 14800 nM (active) in [9]; 3720 nM (active) in [11].
Consider `COc1ccc(C=Cc2cc(OC)c(OC)c(OC)c2)cc1NC(=O)[C@H](N)CO`, for which the Potency is 590 nM (active) in assay [16]; 23.5 nM (active) in [14]; 1 nM (active) in [15]; 16.6 nM (active) in assay [5]; 33.2 nM (active) in assay [8]; 18.7 nM (active) in [9]. Also, the Potency in assay [10] is 66.2 nM (active); in [11], 5.9 nM (active). For the same compound, in assay [1], the Potency entry was “inactive”.
With `COC1=C2C[C@@H](C)C[C@H](OC)[C@@H](O)[C@@H](C)C=C(C)[C@H](OC(N)=O)[C@@H](OC)C=CC=C(C)C(=O)NC(=CC1=O)C2=O`, the Potency is 132 nM (active) in [1]; 209 nM (active) in assay [2]; 7430 nM (active) in [17]; 148 nM (active) in assay [13]; 66.2 nM (active) in assay [14]; 1870 nM (active) in assay [3]. Moreover, the Potency was 118 nM (active) in assay [15]; 118 nM (active) in assay [5]; 41.8 nM (active) in assay [7]; 52.6 nM (active) in assay [8]; 1050 nM (active) in assay [9]; 41.8 nM (active) in assay [10]. In addition, the Potency in assay [11] was 118 nM (active); in assay [18], 166 nM (active).
For `Cc1cc(-c2nnc3n2CCCCC3)c(C)n1-c1ccccc1`, the Potency result in assay [2], in assay [3], in assay [15] and in assay [11] was “inactive” in each case. In addition, the Potency in assay [6] was 20900 nM (active); in assay [9] it was 14800 nM (active); in assay [18], 1.2 nM (active).
Regarding `FC(F)c1nc2ccccc2n1-c1nc(N2CCOCC2)nc(N2CCOCC2)n1`, the Potency was 469 nM (active) in assay [1]; 372 nM (active) in assay [2]; 743 nM (active) in [14]; 93.5 nM (active) in [15]; 105 nM (active) in assay [4]; 1660 nM (active) in assay [5]. The Potency in [7] is 332 nM (active); in assay [8], 743 nM (active); in assay [9], 526 nM (active); in assay [10], 132 nM (active); in assay [11] it was 105 nM (active).
On to `C=C1C(=O)O[C@H]2[C@@H]1CCC(C)=CCC[C@@]1(C)O[C@@H]21`, for which the Potency was 10500 nM (active) in assay [1]; 2960 nM (active) in assay [2]; 935 nM (active) in assay [13]; 7430 nM (active) in assay [14]; 4180 nM (active) in [3]; 1050 nM (active) in assay [15]. Further, the Potency was 9350 nM (active) in assay [4]; 8330 nM (active) in [5]; 3720 nM (active) in assay [8]; 13200 nM (active) in assay [9]; 2960 nM (active) in assay [11]; 5260 nM (active) in assay [18].
On to `COc1cc2c(cc1O)CCC1C2CC[C@@]2(C)C1CC[C@@H]2O` (some centres undefined), for which, in assay [16], the Potency result is “inactive”. Also, the Potency in assay [2] is 1320 nM (active); in assay [13], 1660 nM (active); in assay [14], 8330 nM (active); in assay [15], 2960 nM (active); in assay [5], 1180 nM (active); in assay [8] it was 3720 nM (active). The values for the Potency in assay [9], in assay [11] and in [18] were 6620 nM (active), 7430 nM (active) and 3320 nM (active), respectively.
As to `C=CC(=O)Nc1cccc(Nc2nc(NC3CCC(N(C)C)CC3)nc3c2ncn3C(C)C)c1` (centres undefined), the Potency in [1] was 372 nM (active); in assay [2] it was 332 nM (active); in assay [17] it was 1 nM (active); in [13] it was 296 nM (active); in assay [14], 10.5 nM (active); in assay [3], 41.8 nM (active). Also, the Potency in assay [4] was 10.5 nM (active); in assay [6] it was 11.8 nM (active); in assay [7], 93.5 nM (active); in assay [8] it was 235 nM (active); in [9], 1050 nM (active); in assay [10] it was 166 nM (active). Also, the Potency in assay [11] is 37.2 nM (active); in assay [18], 4690 nM (active).
